Experimental data reported in PubChem BioAssay (Tox21).
Unmarked numbers belong to inactive results. Activity calls are given as the source filed them. Calls follow the shape of the full dose curve.

What follows are compounds tested against Estrogen receptor (Homo sapiens) (UniProt P03372) (assay: qHTS assay to identify small molecule agonists of the estrogen receptor alpha (ER-alpha) signaling pathway in the presence of an antagonist (AID 1259383; also: nearly all actives have a fitted effect of over 15% in size; as to activation: top concentration of the series differs between compounds)). Settings: VM7Luc4E2 cells, ERE-luciferase, +ICI-182,780, 22 h; series mostly up to 92.4 µM; activation: at the top concentration.
Estrogen receptor (Homo sapiens), sequence (P03372 whole entry, looked up): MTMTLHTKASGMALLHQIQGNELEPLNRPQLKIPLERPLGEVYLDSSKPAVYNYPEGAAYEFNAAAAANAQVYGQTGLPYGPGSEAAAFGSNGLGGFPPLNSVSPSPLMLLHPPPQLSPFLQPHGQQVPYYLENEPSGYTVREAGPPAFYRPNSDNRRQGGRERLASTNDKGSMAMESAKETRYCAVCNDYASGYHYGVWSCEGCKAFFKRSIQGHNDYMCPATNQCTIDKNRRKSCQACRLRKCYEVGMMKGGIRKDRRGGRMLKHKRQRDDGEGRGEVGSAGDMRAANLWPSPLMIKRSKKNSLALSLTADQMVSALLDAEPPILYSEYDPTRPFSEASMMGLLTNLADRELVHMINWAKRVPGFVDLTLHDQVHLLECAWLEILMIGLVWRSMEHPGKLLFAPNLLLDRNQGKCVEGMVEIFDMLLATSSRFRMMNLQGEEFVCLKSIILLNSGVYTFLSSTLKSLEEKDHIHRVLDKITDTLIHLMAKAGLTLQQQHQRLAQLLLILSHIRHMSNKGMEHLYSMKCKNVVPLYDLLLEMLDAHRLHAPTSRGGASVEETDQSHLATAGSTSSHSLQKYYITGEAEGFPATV
Description: National Center for Advancing Translational Sciences [NCATS] NIH Chemical Genomics Center [NCGC] U.S. Environmental Protection Agency [EPA] National Institutes of Environmental Health Sciences [NIEHS] National Toxicology Program [NTP] Assay overview: Estrogen receptor (ER), a member of nuclear hormone receptor plays an important role in development, metabolic homeostasis and reproduction. Two subtypes of ER, ER-alpha and ER-beta, have similar expression patterns with some uniqueness in both types. Endocrine disrupting chemicals (EDCs) and their interactions with steroid hormone receptors like ER causes disruption of normal endocrine function. Therefore, it is important to understand the effect of environmental chemicals in ER signaling pathway. For identifying ER agonists, VM7Luc4E2 cell line has been used in the current assay. VM7Luc4E2 cell line (provided by Denison MS, University of California) endogenously expresses full-length ER-alpha and is stably transfected with a plasmid containing four estrogen responsive elements (ERE) upstream of a luciferase reporter gene. This current screening for measuring luciferase reporter gene activity using VM7Luc4E2 cells against Tox21 10K library collection is a confirmation study on agonist mode screening in presence of ER-antagonist (ICI-182,780) at 10.0nM final concentration.
Assay Protocol Summary: VM7Luc4E2 cells were cultured in phenol red free assay medium containing 10% charcoal stripped FBS for 5 days prior to the assay. The cells were dispensed at 4,000 cells in 4uL of assay medium per well into white wall/solid-bottom 1536-well plates (Corning Life Sciences, Corning, NY) using a Multidrop Combi (Thermo Fisher Scientific Inc., Waltham, MA) dispenser. After the assay plates were incubated at 37C and 5% CO2 for 24hr, 1uL of 10.0nM (final concentration) ICI-182,780 or assay buffer was added using two separate tips of Flying Reagent Dispenser (FRD, Aurora Discovery, San Diego, CA). Then 23nL of compounds dissolved in DMSO at 15 concentrations and positive controls or DMSO only was transferred to the assay plates by a Pintool station (Wako, San Diego, CA). The assay plates were incubated at 37C and 5% CO2 for 22hr. For luciferase read, 4uL/well ONE-Glo reagent (Promega Corporation, Madison, WI) was added to each well using FRD and after 30min incubation at room temperature, luminescence signal was measured on ViewLux plate reader (PerkinElmer, Shelton, CT).
% is scaled to controls: 0 for no effect and ±100 for the full control effect; potency is read from the fitted curve at half-maximal effect.

SMILES	activation	Potency
Nc1ccc(-c2ccc(F)cc2)cc1	13.8%	–
CC1(C)CC(=O)CC(C)(C)N1	-1.24%	–
CCCCCCCCS	-1.5%	–
CC(C)NC(=O)c1ccccc1N	0.975%	–
Cc1cc(C)c(C)c(O)c1	-2.3%	–
CC[C@H](NC(C)C)[C@H](O)c1ccc(O)c2[nH]c(=O)ccc12	0.496% [at 42.5 µM]	–
c1ccc(-c2ccc(-c3ccccc3)cc2)cc1	–	0.629 µM (active)
Clc1cccc(C(c2ccc3nc[nH]c3c2)n2ccnc2)c1 (stereo not given)	0.0808% [at 42.5 µM]	–
C1=COCCC1	-0.736%	–
CCCC1CCOC(C)S1 (stereo not given)	-0.535%	–
O=C(O)c1c2ccccc2cc2ccccc12	0.885%	–
C(/C=C/C=C/Nc1ccccc1)=Nc1ccccc1	0.273%	–
CC(C)CC(C)(C)C	10.6%	–
O=C(N[C@@H](Cc1ccccc1)[C@@H](O)C(=O)N1C[C@@H](O)[C@@H](O)C1)c1cc2cc(Cl)ccc2[nH]1	-3.66%	–
Cc1ccc(NC=O)c(C)c1	-1.47%	–
Oc1ccc(Oc2ccccc2)cc1	–	41 µM (active)
CCCC(=O)OCc1ccccc1	-1.02%	–
COc1cc(C)c(Cc2cnc(N)nc2N)cc1OC	-0.0986% [at 42.5 µM]	–
O=C(c1ccco1)N1CCNCC1	0.536% [at 42.5 µM]	–
CC(C)=CCC[C@H](C)CCO	0.268%	–

SMILES	activation	Potency
CC(C)C[C@H](NC(=O)[C@H](Cc1ccccc1)NC(=O)c1cnccn1)B(O)O	-2.8% [at 42.5 µM]	–
Cc1c(Cl)cccc1Nc1ccccc1C(=O)O	0.721% [at 42.5 µM]	–
Cc1cc(N)n(-c2ccccc2)n1	4.62%	–
NC(=O)c1cc[n+](CC2=C(C(=O)[O-])N3C(=O)[C@@H](NC(=O)Cc4cccs4)[C@H]3SC2)cc1	1.37% [at 42.5 µM]	–
CCc1cnc(C(=O)O)c(C(=O)O)c1	0.34%	–
CCn1nc(Cc2ccccc2)cc1C1CCN(C[C@H]2C[C@H](N(C)[C@@H](C(=O)O)C(C)C)C[C@@H]2c2cccc(F)c2)CC1	-0.639%	–
COc1ccnc2c1CCCCC2S(=O)c1nc2ccccc2[nH]1 (stereo not given)	2.29% [at 42.5 µM]	–
CCCC(=O)OCCC(C)C	-0.995%	–
CC(C)(C)c1cc(C=O)cc(C(C)(C)C)c1O	-0.225% [at 42.5 µM]	–
Oc1ccc(CCNCCCCCCNCCc2ccccc2)cc1O	-0.15% [at 42.5 µM]	–
O=c1c2ccccc2oc2ccccc12	11.3%	–
CCCCCCCCCCCCSCCOCCO	1.55% [at 42.5 µM]	–
NC(=O)c1ccccc1	-0.673%	–
CC(C)(C(=O)O)c1ccc(C(O)CCCN2CCC(C(O)(c3ccccc3)c3ccccc3)CC2)cc1 (stereo not given)	-0.576% [at 42.5 µM]	–
C/C(=C(\CCO)SS/C(CCO)=C(\C)N(C=O)Cc1cnc(C)nc1N)N(C=O)Cc1cnc(C)nc1N	0.591% [at 42.5 µM]	–
Cc1c(N=C=O)cccc1N=C=O	-0.355%	–
CC(COc1ccccc1)NC(C)C(O)c1ccc(O)cc1 (stereo not given)	0.144% [at 42.5 µM]	–
Cc1nc(C)c(C)nc1C	-0.0122%	–
COc1ccc(C(=O)c2ccc(C)cc2)c(O)c1	11.3%	–
Cc1cc(C)n(CO)n1	-0.239%	–
